Our source for the Potency, max response and outcome values is PubChem BioAssay (NCATS).

SMILES strings stand for the structures. Results filed as inconclusive are left out. Unmarked numbers belong to inactive results. Activity calls are given as the source filed them. Calls follow the shape of the dose curve; as a rule, active = well fitted inhibition curve with a large enough effect; inconclusive = small, poorly fitted or top-dose-only effect; inactive = flat fitted curve, though single readings scatter.
Also: nearly all actives have a fitted effect of over 60% in size.
Potency is read from the fitted curve at half-maximal effect.

One experiment concerns TAB109. The experiment is described as follows: qHTS profiling for inhibitors of Plasmodium falciparum proliferation (AID 504749). Conditions: P. falciparum in erythrocytes, SYBR Green DNA, 72 h; series mostly up to 28.7 µM. In short, it runs like this: (§1)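 Readout was DNA-dye fluorescence from lysed cultures, ex 485/em 535 nm. Parasitized red cells had grown 72 h with compound; data scaled between 0.29 uM artemisinin and DMSO wells and corrected using vehicle-only plates.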
A general note: Quantitative high-throughput screening tests each substance at several concentrations.
In the case of `CCC(C(=O)O)C1CCC(C)C(C(C)C(O)C(C)C(=O)C(CC)C2OC3(C=CC(O)[C@@]4(CC[C@](C)(C5CC[C@@](O)(CC)C(C)O5)O4)O3)C(C)CC2C)O1` (stereo partly drawn), the Potency was 1 µM (active).
As to `CCCCCCCCCCCC(CC1OC(=O)C1CCCCCC)OC(=O)C(CC(C)C)NC=O` (stereo not drawn), the Potency is 0.794 µM (active).
As for `COc1cccc2c1C(=O)c1c(O)c3c(c(O)c1C2=O)C[C@@](O)(C(=O)CO)C[C@@H]3O[C@H]1C[C@H](N)[C@H](OC2CCCCO2)[C@H](C)O1` (stereo partly drawn), the Potency is 2.51 µM (active).

A further experiment has as its system TAB113. The experiment is described as above. Conditions: P. falciparum in erythrocytes, SYBR Green DNA, 72 h; series mostly up to 28.7 µM. A digest of the protocol:
as §1
Turning to `CCC(C(=O)O)C1CCC(C)C(C(C)C(O)C(C)C(=O)C(CC)C2OC3(C=CC(O)[C@@]4(CC[C@](C)(C5CC[C@@](O)(CC)C(C)O5)O4)O3)C(C)CC2C)O1` (stereo partly drawn), the Potency is 0.891 µM (active).
In the case of `CCCCCCCCCCCC(CC1OC(=O)C1CCCCCC)OC(=O)C(CC(C)C)NC=O` (stereo not drawn), the Potency was 0.282 µM (active).
Still for that read-out and setting: the value for `COc1cccc2c1C(=O)c1c(O)c3c(c(O)c1C2=O)C[C@@](O)(C(=O)CO)C[C@@H]3O[C@H]1C[C@H](N)[C@H](OC2CCCCO2)[C@H](C)O1` (stereo partly drawn) was 3.55 µM (active).

The subject of the next experiment is TAB165. Described as above. To be noted: P. falciparum in erythrocytes, SYBR Green DNA, 72 h; series mostly up to 28.7 µM. In short, it runs like this:
as §1
For `CCC(C(=O)O)C1CCC(C)C(C(C)C(O)C(C)C(=O)C(CC)C2OC3(C=CC(O)[C@@]4(CC[C@](C)(C5CC[C@@](O)(CC)C(C)O5)O4)O3)C(C)CC2C)O1` (stereo partly drawn), the Potency is 0.708 µM (active).
Same read-out and setting: the value for `CCCCCCCCCCCC(CC1OC(=O)C1CCCCCC)OC(=O)C(CC(C)C)NC=O` (stereo not drawn) was 0.398 µM (active); that for `COc1cccc2c1C(=O)c1c(O)c3c(c(O)c1C2=O)C[C@@](O)(C(=O)CO)C[C@@H]3O[C@H]1C[C@H](N)[C@H](OC2CCCCO2)[C@H](C)O1` (stereo partly drawn) was 2.24 µM (active).

Another experiment deals with W2. The description is as above. To be noted: P. falciparum in erythrocytes, SYBR Green DNA, 72 h; series mostly up to 28.7 µM. A digest of the protocol:
as §1
For `CCC(C(=O)O)C1CCC(C)C(C(C)C(O)C(C)C(=O)C(CC)C2OC3(C=CC(O)[C@@]4(CC[C@](C)(C5CC[C@@](O)(CC)C(C)O5)O4)O3)C(C)CC2C)O1` (stereo partly drawn), the Potency was 0.757 µM (active).
As to `CCCCCCCCCCCC(CC1OC(=O)C1CCCCCC)OC(=O)C(CC(C)C)NC=O` (stereo not drawn), the Potency is 0.675 µM (active).
As to `COc1cccc2c1C(=O)c1c(O)c3c(c(O)c1C2=O)C[C@@](O)(C(=O)CO)C[C@@H]3O[C@H]1C[C@H](N)[C@H](OC2CCCCO2)[C@H](C)O1` (stereo partly drawn), the Potency is 0.601 µM (active).

For another experiment, the system named is HEK293. The experiment is described as follows: Cytotoxic Profiling of Annotated Libraries Using Quantitative High-Throughput Screening (AID 1296008). As to max response: % is scaled to controls: 0 for no effect and ±100 for the full control effect. Conditions: Five cell lines viability, CellTiter-Glo ATP luminescence, 48-72 h; max response: hits give low values. In short, it runs like this:
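Cells exposed to compounds for 48 or 72 hr at 37 degrees Celsius. Viability read as ATP-coupled luminescence with CellTiter-Glo after 10 min at room temperature.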
Regarding `CC(C)Oc1ccc(C(=O)N[C@H](CNC(=O)CN(C)C)Cc2ccc(-c3cn4cccc([C@H](C)O)c4n3)cc2)cc1Cl`, the Potency was 0.372 µM (active).
Same read-out and setting: the value for `CC(C=CC1=C(C)CCCC1(C)C)=CC=CC(C)=CC(=O)Nc1ccc(O)cc1` was 6.79 µM (active); that for `COC[C@H](NC(=O)c1cnc(C)s1)C(=O)N[C@@H](COC)C(=O)N[C@@H](Cc1ccccc1)C(=O)[C@@]1(C)CO1` was 0.148 µM (active); that for `CCCCCN=C(N)NN=Cc1c[nH]c2ccc(OC)cc12` was 7.43 µM (active).
On the same count and under the same terms, under `CCc1ccc(C(=O)Nc2cc(CN3CCN(C)CC3)cc(C(F)(F)F)c2)cc1C#Cc1cnc2ccnn2c1` stands 10.5 µM (active).
For `CC(C)(O)CC[C@@H](O)[C@](C)(O)[C@H]1CC[C@@]2(O)C3=CC(=O)[C@@H]4C[C@@H](O)[C@@H](O)C[C@]4(C)[C@@H]3CC[C@]12C`, the max response was -3.79%.
In the case of `NC(=NCCCCCCN=C(N)N=C(N)Nc1ccc(Cl)cc1)N=C(N)Nc1ccc(Cl)cc1`, the Potency is 13.2 µM (active).
The same measure, in the same setting: the value for `NC(=O)N1CCC(CC(=O)N2CCC([C@H]3c4ncc(Br)cc4CCc4cc(Cl)cc(Br)c43)CC2)CC1` was 1.32 µM (active); that for `COc1cc(OC)c(C=CS(=O)(=O)Cc2ccc(OC)c(NCC(=O)O)c2)c(OC)c1` was 0.118 µM (active); that for `CCCNC(=O)[C@H]1O[C@H]1C(=O)N[C@H](C(=O)N1CCC[C@@H]1C(=O)OC)C(C)CC` (stereo partly drawn) was 10.5 µM (active).
Consider `Cc1cnn(C)c1C(=O)Nc1cc(Nc2ccc3c(C=Cc4ccccn4)n[nH]c3c2)ccc1F`, for which the Potency was 3.72 µM (active).
The same measure, in the same setting: the value for `OCCNC1CCCc2c1[nH]c1ccc(-c3ccccc3)cc21` (stereo not drawn) was 13.2 µM (active).
Consider `CN[C@H](CC(C)C)C(=O)N[C@H]1C(=O)N[C@@H](CC(N)=O)C(=O)N[C@@H]2C(=O)N[C@H]3C(=O)N[C@H](C(=O)N[C@H](C(=O)O)c4cc(O)cc(O)c4-c4cc3ccc4O)[C@H](O)c3ccc(c(Cl)c3)Oc3cc2cc(c3O[C@@H]2O[C@H](CO)[C@@H](O)[C@H](O)[C@@H]2O[C@H]2C[C@](C)(N)[C@H](O)[C@H](C)O2)Oc2ccc(cc2Cl)[C@H]1O`, for which the max response was -10.3%.
In the case of `C[N+](C)([O-])CCNc1ccc(NCC[N+](C)(C)[O-])c2c1C(=O)c1c(O)ccc(O)c1C2=O`, the Potency is 5.26 µM (active).
Turning to `CCC(C(=O)O)C1CCC(C)C(C(C)C(O)C(C)C(=O)C(CC)C2OC3(C=CC(O)[C@@]4(CC[C@](C)(C5CC[C@@](O)(CC)C(C)O5)O4)O3)C(C)CC2C)O1` (stereo partly drawn), the Potency was 1.18 µM (active).
For `Cc1cncc2cccc(S(=O)(=O)N3CCCN(C(=O)CN)C[C@@H]3C)c12`, the call was inactive.
Take `CCc1cnn2c(NCc3ccc[n+]([O-])c3)cc(N3CCCC[C@@H]3CCO)nc12`: the Potency is 0.0332 µM (active).
Still for that read-out and setting: the value for `Oc1ccc(-c2ccc(-c3cc(Nc4cccc(CNC5CC5)c4)n[nH]3)cc2)c(O)c1` was 1.18 µM (active).
The same measure, in the same setting: under `COc1cc2c(cc1O)CCC1C2CC[C@@]2(C)C1CC[C@@H]2O` (stereo partly drawn) stands 1.18 µM (active).
Consider `C[C@]12CC[C@@H]3c4ccc(O)cc4CC[C@H]3[C@H]1CC[C@H]2O`, for which the Potency was 20.9 µM (active).
Same read-out and setting: the value for `CN1CCCN(C(=O)c2cccc(-c3ccc(C=C4C(=O)Nc5ccc(Cl)cc54)o3)c2)CC1` was 1.32 µM (active); that for `C[C@H](NCc1ccc(OCc2cccc(F)c2)cc1)C(N)=O` was 11.8 µM (active); that for `C[C@H]1[C@@H](OC(=O)CCC(=O)O)O[C@@H]2O[C@@]3(C)CC[C@@H]4[C@H](C)CC[C@@H]1[C@@]24OO3` was 2.35 µM (active).
On to `COc1ccc(Nc2cc(-c3cnc(N)nc3)nc(N3CCOCC3)n2)cn1`, for which the Potency was 1.87 µM (active).
Regarding `COc1cccc2c1C(=O)c1c(O)c3c(c(O)c1C2=O)C[C@@](O)(C(=O)CO)C[C@@H]3O[C@H]1C[C@H](N)[C@H](OC2CCCCO2)[C@H](C)O1` (stereo partly drawn), the Potency was 0.332 µM (active).
The same measure, in the same setting: the value for `CC(O)(C#Cc1ccc2c(c1)N(c1nc(N)ncc1Cl)CC2)c1nccs1` (stereo not drawn) was 26.4 µM (active).
